# What was measured:
# [1] = target: Bromodomain-containing protein 4 (Homo sapiens) (UniProt O60885); settings: Compound concentration 10.0 uM, Protein concentration 2.0 uM
# [2] = target: T1, Transcription intermediary factor 1-alpha (Homo sapiens) (UniProt O15164); settings: Compound concentration 10.0 uM, Protein concentration 2.0 uM
# T1 sequence (whole entry): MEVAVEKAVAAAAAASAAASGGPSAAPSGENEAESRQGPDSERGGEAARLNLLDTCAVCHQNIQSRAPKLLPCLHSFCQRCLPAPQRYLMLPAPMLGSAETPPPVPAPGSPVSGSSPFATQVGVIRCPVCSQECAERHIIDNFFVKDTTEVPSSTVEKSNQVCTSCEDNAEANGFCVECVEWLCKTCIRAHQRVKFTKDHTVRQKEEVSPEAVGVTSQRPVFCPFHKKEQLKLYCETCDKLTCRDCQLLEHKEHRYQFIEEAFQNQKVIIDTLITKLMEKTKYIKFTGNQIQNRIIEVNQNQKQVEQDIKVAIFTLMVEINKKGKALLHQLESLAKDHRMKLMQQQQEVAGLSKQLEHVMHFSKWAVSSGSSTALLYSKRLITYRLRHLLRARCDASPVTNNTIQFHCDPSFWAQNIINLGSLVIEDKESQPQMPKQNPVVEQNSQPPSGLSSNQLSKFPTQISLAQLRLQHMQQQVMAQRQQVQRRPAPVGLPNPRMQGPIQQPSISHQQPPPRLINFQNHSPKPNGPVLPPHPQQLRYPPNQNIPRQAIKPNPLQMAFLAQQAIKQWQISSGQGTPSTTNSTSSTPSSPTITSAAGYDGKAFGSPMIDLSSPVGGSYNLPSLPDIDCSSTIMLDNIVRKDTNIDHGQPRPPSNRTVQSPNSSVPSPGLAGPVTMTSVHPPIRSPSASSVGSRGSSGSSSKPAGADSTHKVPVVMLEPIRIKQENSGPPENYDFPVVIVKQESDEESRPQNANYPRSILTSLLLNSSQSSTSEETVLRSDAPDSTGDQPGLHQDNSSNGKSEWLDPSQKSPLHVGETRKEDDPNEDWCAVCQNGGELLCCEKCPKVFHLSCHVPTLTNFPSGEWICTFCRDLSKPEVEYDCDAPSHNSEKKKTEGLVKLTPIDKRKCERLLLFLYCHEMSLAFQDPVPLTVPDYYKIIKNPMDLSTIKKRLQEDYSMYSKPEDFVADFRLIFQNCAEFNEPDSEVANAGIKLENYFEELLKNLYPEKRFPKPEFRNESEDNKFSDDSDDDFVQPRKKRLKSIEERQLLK
compound,measurement,setting,value
CC(=O)c1cc(-c2cc(C(=O)NC3CC3)ccc2C)c2ncccn12,ΔTm,[1],0.28 °C
same,ΔTm,[2],0.37 °C

# Source: ChEMBL document CHEMBL4649997, “Data for probe TP-472” (2021)
